In PubChem BioAssay (NCATS) one finds Potency and activity, negative = inhibition data, which are given here for 35 molecules.

The source made the active and inactive calls. Entries that show only a call come without a potency. Calls follow the shape of the dose curve; as a rule, active = well fitted inhibition curve with a large enough effect; inconclusive = small, poorly fitted or top-dose-only effect; inactive = flat fitted curve, though single readings scatter.
Potency is read from the fitted curve at half-maximal effect.

In this experiment the test system is Nanoluciferase (engineered Oplophorus gracilirostris luciferase). Nature of the experiment: Primary Nanoluciferase (NLuc) qHTS assay for identification of artifact compounds. (AID 1845222). The following applies: NLuc-conditioned medium, Nano-Glo luminescence, 5 min; series mostly up to 54.1 µM. In a few lines:
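Concentration-response data were obtained by luminescence after 5 min with Nano-Glo substrate at 1:100. The enzyme was diluted S16 NLuc-expressing cell medium, preincubated with compound for 15 min at RT. Curves were fitted with a 4-parameter Hill model.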
As to `O=C(OC[C@H]1O[C@@H](Oc2ccc(O)cc2CO)[C@H](O)[C@@H](O)[C@@H]1O)c1ccccc1`, the Potency result is “inactive”. The same measure, in the same setting: the same measure for `CC(=O)O[C@@H]1[C@@H](O)[C@H]2O[C@@H]3C=C(C)[C@@H](O)C[C@]3(CO)[C@]1(C)[C@]21CO1`: “inactive”; for `COc1cc2c(c(OC)c1OC)-c1ccc(SC)c(=O)cc1[C@@H](NC(C)=O)CC2`: 19 µM (active). The same measure, in the same setting: the same measure for `C=C1[C@@H](C)[C@H]2[C@H](Cc3ccccc3)NC(=O)[C@]23[C@H](OC(C)=O)/C=C/[C@](C)(O)C(=O)[C@@H](C)C/C=C/[C@H]3[C@@H]1O`: “inactive”; for `C[C@@H]1C[C@@H](O)[C@]2(O)O[C@@H]3C[C@@]4(C=O)C(CC[C@@H]5C4CC[C@]4(C)[C@@](O)(C6=CC(=O)OC6)CC[C@]54O)C[C@H]3OC2O1` (stereo not given in full): “inactive”.

In the case of `CC[C@H](C)[C@H](NC(=O)[C@H]1CCCCN1C)C(=O)N(COC(=O)CC(C)C)[C@H](C[C@@H](OC(C)=O)c1nc(C(=O)N[C@@H](Cc2ccc(O)cc2)C[C@H](C)C(=O)O)cs1)C(C)C`, the activity, negative = inhibition was 2.85% [at 1.03 µM] (inactive).

As for `CN[C@@H]1C[C@H]2O[C@@](C)([C@@H]1OC)n1c3ccccc3c3c4c(c5c6ccccc6n2c5c31)C(=O)NC4`, the Potency entry was “inactive”. Regarding `CC1=C[C@H]2O[C@@H]3C[C@H]4OC(=O)/C=C/C=C/C(=O)OCC/C(C)=C/C(=O)OC[C@@]2(CC1)[C@]4(C)[C@]31CO1`, the Potency result is “inactive”. The same measure, in the same setting: the same measure for `CC(=O)OC[C@]12C[C@H](OC(=O)CC(C)C)C(C)=C[C@H]1O[C@@H]1[C@H](O)[C@@H](O)[C@@]2(C)[C@]12CO2`: “inactive”; for `CC(=O)OC[C@]12C[C@H](OC(=O)CC(C)C)C(C)=C[C@H]1O[C@@H]1[C@H](O)C[C@@]2(C)[C@]12CO2`: “inactive”. The same measure, in the same setting: the same measure for `COC1CC(O[C@H]2CC[C@]3(C)C4CC[C@]5(C)[C@@H](C6=CC(=O)OC6)[C@@H](OC(C)=O)C[C@]5(O)C4CC[C@@H]3C2)OC(C)C1O[C@@H]1O[C@H](CO)[C@@H](O)[C@H](O)[C@H]1O` (stereo not given in full): “inactive”; for `Cc1c(Cl)c(OCC(=O)N2CCN(C)CC2)nc2sc(C(=O)NC3CC3)c(N)c12`: “inactive”; for `CO[C@H]1[C@H](O)[C@H](O[C@H]2CC[C@]3(C=O)C4CC[C@]5(C)[C@H](C6=CC(=O)OC6)CC[C@]5(O)C4CC[C@@H]3C2)O[C@@H](C)[C@@H]1O` (stereo not given in full): “inactive”. Still for that read-out and setting: the same measure for `C[C@H]1O[C@@H](O[C@H]2CC[C@]3(C=O)C4CC[C@]5(C)[C@@H](C6=CC(=O)OC6)CC[C@]5(O)[C@@H]4CC[C@]3(O)C2)C[C@@H](O)[C@@H]1O` (stereo not given in full): “inactive”. Turning to `COC1CC(O[C@H]2CC[C@]3(C=O)C4CC[C@]5(C)[C@@H](C6=CC(=O)OC6)CC[C@]5(O)[C@@H]4CC[C@@H]3C2)OC(C)C1O[C@@H]1O[C@H](CO)[C@@H](O[C@@H]2O[C@H](CO)[C@@H](O)[C@H](O)[C@H]2O)[C@H](O)[C@H]1O` (stereo not given in full), the activity, negative = inhibition is 1.46% [at 11.6 µM] (inactive).

Take `C[C@]12CC[C@H](O)C[C@H]1CC[C@@H]1[C@@H]2[C@H](O)C[C@]2(C)[C@@H](c3ccc(=O)oc3)CC[C@]12O`: the Potency result was “inactive”. The same measure, in the same setting: the same measure for `C[C@H]1O[C@@H](O[C@H]2CC[C@]3(CO)C4CC[C@]5(C)[C@@H](C6=CC(=O)OC6)CC[C@]5(O)[C@@H]4CC[C@H]3C2)[C@H](O)[C@H](O)[C@@H]1O[C@@H]1O[C@H](CO)[C@@H](O)[C@H](O)[C@H]1O` (stereo not given in full): “inactive”; for `CC1=C[C@H]2O[C@@H]3[C@H](O)[C@@H](O)[C@](C)([C@@]2(CO)C[C@@H]1O)[C@]31CO1`: “inactive”. Same read-out and setting: the same measure for `C[C@H]1O[C@@H](n2cnc3c(N)ncnc32)C[C@@H]1O`: “inactive”; for `OCc1nnc2n1-c1ccc(Cl)cc1C(c1ccccc1Cl)=NC2`: “inactive”; for `CC[C@@]1(O)C(=O)OCc2c1cc1n(c2=O)Cc2cc3c(OC)cccc3nc2-1`: “inactive”. Still for that read-out and setting: in the case of `CC1=CC2OC3[C@H](O)C[C@@](C)([C@]34CO4)[C@@]2(CO)[C@H](O)C1=O` (stereo not given in full) it was “inactive”; in that of `CC(=O)O[C@H]1CC[C@@]2(CI)C(=CC[C@@H]3[C@@H]2CC[C@]2(C)C(=O)CC[C@@H]32)C1`, “inactive”. For the molecule `C=C1[C@@H](C)[C@H]2[C@H](Cc3ccccc3)NC(=O)[C@]23OC(=O)/C=C/C(=O)CCC[C@@H](C)C/C=C/[C@H]3[C@@H]1O`, the Potency result is “inactive”. For `C[C@H](CCC(=O)O)C[C@H](C)C[C@H](C)C(=O)/C=C(\O)[C@H](C)C[C@H](C)C/C=C/[C@@H](C)[C@@H](O)[C@@H](C)[C@@H](O)C[C@@H]1CC[C@@](C)([C@H]2CC[C@@](C)([C@@H](C)O)O2)O1`, the Potency entry was “inactive”. Still for that read-out and setting: in the case of `CN(C)c1cc2c(cc1Sc1nc3c(N)nccc3n1CCNCC(C)(C)C)OCO2` it was “inactive”; in that of `C[C@H]1C/C=C/[C@H]2[C@@H]3O[C@]3(C)[C@@H](C)[C@H]3[C@H](Cc4ccccc4)NC(=O)[C@]32OC(=O)O/C=C/[C@@](C)(O)C1=O`, “inactive”; in that of `CC(C)(C)[C@]1(O)C[C@@H]2OC(=O)C[C@@]23C(=O)O[C@@H]2OC(=O)[C@@H](O)[C@]213`, “inactive”. Still for that read-out and setting: in the case of `N#CC(O[C@@H]1O[C@H](CO)[C@@H](O)[C@H](O)[C@H]1O)c1ccccc1` (stereo not given in full) it was “inactive”. Still for that read-out and setting: the same measure for `COC1CC(O[C@H]2CC[C@]3(C)C4CC[C@]5(C)[C@@H](C6=CC(=O)OC6)[C@@H](OC(C)=O)C[C@]5(O)C4CC[C@@H]3C2)OC(C)C1O` (stereo not given in full): “inactive”. As for `CC(=O)O[C@H]1CN2CCC1CC2`, the Potency entry is “inactive”. On the same count and under the same terms, the same measure for `CC(=O)OC[C@]12C[C@H](O)C(C)=C[C@H]1O[C@@H]1[C@H](O)[C@@H](OC(C)=O)[C@@]2(C)[C@]12CO2`: “inactive”; for `CC1=CC(=O)[C@@H](O)[C@]2(C)C3[C@@H](O)[C@@H]4OC(=O)[C@@H]([C@H]4C)[C@]3(C)C(=O)C[C@@H]12` (stereo not given in full): “inactive”. Same read-out and setting: the same measure for `CC[C@@H]1C[C@H]2CC[C@H](O2)[C@H](C)C(=O)O[C@@H](C)C[C@@H]2CC[C@@H](O2)[C@@H](C)C(=O)O[C@H](CC)C[C@H]2CC[C@H](O2)[C@H](C)C(=O)O[C@@H](C)C[C@@H]2CC[C@@H](O2)[C@@H](C)C(=O)O1`: “inactive”. Still for that read-out and setting: in the case of `N#Cc1cn([C@@H]2O[C@H](CO)[C@H](O)[C@@H]2O)c2ncnc(N)c12` it was “inactive”.
